# The whole screen tested about 39,000 compounds, of which about 3,300 (8.5%) were called active. This is one part of a sample in which actives are shown more often than they occur.
# Tested on: HepG2
# Experiment: cytotoxicity call (relative viability < 0.9)
# Conditions: 10 µM
row,SMILES,cytotoxicity call
1,Cc1ccc(S(=O)(=O)[N-]Cl)cc1.[Na+],inactive
2,Cc1noc(C)c1S(=O)(=O)N(C)C[C@@H]1OCCCC[C@@H](C)Oc2ccc(NC(=O)Nc3ccc(C(F)(F)F)cc3)cc2C(=O)N([C@H](C)CO)C[C@H]1C,inactive
3,C[C@@H]1CN([C@@H](C)CO)C(=O)c2cc(NC(=O)Cc3ccccc3)ccc2O[C@@H]1CN(C)Cc1ccc(C(=O)Nc2ccccc2N)cc1,inactive
4,C[C@H](CO)N1C[C@H](C)[C@@H](CN(C)S(C)(=O)=O)Oc2c(NC(=O)CCCCCC(=O)Nc3ccccc3N)cccc2C1=O,inactive
5,CCN1CCCC(OC(=O)C(c2ccccc2)c2ccccc2)C1.Cl (stereo unspecified),inactive
6,CC(C)CC#Cc1ccc2c(c1)O[C@H](CN(C)C(=O)NC1CCCC1)[C@@H](C)CN([C@H](C)CO)S2(=O)=O,inactive
7,CN1CCN(C(=O)C[C@@H]2CC[C@@H]3[C@H](COC[C@@H](O)CN3C(=O)Nc3cc(Cl)cc(Cl)c3)O2)CC1,inactive
8,CC(C)NC(=O)Nc1ccc2c(c1)CC(=O)N([C@H](C)CO)C[C@H](C)[C@H](CN(C)S(=O)(=O)c1cccs1)O2,inactive
9,CC(C)(C)[S@@](=O)N1Cc2cc(C(=O)NCc3ccc4c(c3)OCO4)nc(-c3cccc(-c4ccccc4)c3)c2[C@H]1CCO,inactive
10,NCc1ccc(Br)s1,inactive
11,COc1ccc(S(=O)(=O)Nc2ccc3c(c2)C(=O)N([C@@H](C)CO)C[C@@H](C)[C@@H](CN(C)S(=O)(=O)c2ccccc2)O3)cc1,inactive
12,Cc1noc(C)c1S(=O)(=O)N(C)C[C@H]1OCCCC[C@@H](C)Oc2ccc(NC(=O)Nc3ccc(C(F)(F)F)cc3)cc2C(=O)N([C@H](C)CO)C[C@@H]1C,active
13,Cc1noc(C)c1NC(=O)Nc1ccc2c(c1)C(=O)N([C@H](C)CO)C[C@H](C)[C@H](CN(C)C(=O)C1CCCCC1)OCCCC[C@@H](C)O2,inactive
14,O=C(C[C@H]1C=C[C@H](NC(=O)Cc2ccccn2)[C@@H](CO)O1)NCCCN1CCOCC1,inactive
15,C[C@@H]1CN([C@@H](C)CO)C(=O)c2cc(NC(=O)Nc3ccc(C(F)(F)F)cc3)ccc2O[C@@H](C)CCCCO[C@@H]1CN(C)C(=O)Nc1cccc2ccccc12,inactive
16,C[C@@H]1CN([C@H](C)CO)C(=O)c2cccc(NC(=O)CCCCCC(=O)Nc3ccccc3N)c2O[C@H]1CN(C)S(C)(=O)=O,inactive
17,C[C@@H]1CN([C@@H](C)CO)C(=O)CCCn2nncc2CO[C@H]1CN(C)Cc1ccc2c(c1)OCCN2C,inactive
18,CCOc1ccc(S(=O)(=O)[O-])c2cccnc12.[Na+],inactive
19,COc1ccc2c(c1)OCC(Cc1ccc(OC)c(O)c1)C2=O (stereo unspecified),active
20,C=CCC[C@H](Cc1ccc(F)cc1)C(=O)OC[C@@H](Cc1c[nH]c2ccccc12)NC(=O)[C@H](CC=C)CC(=O)N(CCO)Cc1ccccc1,active
21,Cc1ccc(S(=O)(=O)N(C)C[C@@H]2OCCCC[C@H](C)Oc3ccc(NC(=O)Nc4ccccc4)cc3C(=O)N([C@H](C)CO)C[C@H]2C)cc1,inactive

row,SMILES,cytotoxicity call
1,CCN1CCN(C2=C(NS(=O)(=O)c3ccc(Br)s3)C(=O)c3ccccc3C2=O)CC1,active
2,C=CCOC(=O)[C@@H]1[C@H]2C(=O)O[C@H](c3ccccc3)[C@H](c3ccccc3)N2[C@H](c2ccc(OCCOC(=O)NCCCCCC(=O)NO)cc2)[C@]12C(=O)Nc1ccccc12,inactive
3,O=C(C[C@H]1CC[C@@H]2[C@H](COC[C@H](O)CN2C(=O)Nc2ccc(Cl)c(Cl)c2)O1)NCc1ccc(Cl)c(Cl)c1,active
4,C[C@@H]1CN([C@H](C)CO)C(=O)c2cc(NC(=O)Nc3ccc4c(c3)OCO4)ccc2O[C@@H]1CN(C)Cc1ccc(Cl)c(Cl)c1,inactive
5,NC(=O)NCC#Cc1ccc2c(c1)[C@]1(C(=O)N2)[C@H](c2ccc(OCCO)cc2)N2[C@H](c3ccccc3)[C@H](c3ccccc3)OC(=O)[C@H]2[C@@H]1C(=O)N1CCCCCCC1,inactive
6,COc1cccc(C#Cc2ccc3c(c2)O[C@@H](CN(C)C(=O)CN2CCOCC2)[C@H](C)CN([C@@H](C)CO)S3(=O)=O)c1,inactive
7,C[C@H]1CN([C@@H](C)CO)C(=O)Cc2cc(NS(C)(=O)=O)ccc2O[C@H]1CN(C)C(=O)Nc1ccc(F)cc1,inactive
8,O=C(C[C@H]1CC[C@H]2[C@@H](COC[C@H](O)CN2S(=O)(=O)c2ccc(Cl)cc2)O1)N[C@H]1CCN(Cc2ccccc2)C1,inactive
9,C[C@H](CO)N1C[C@H](C)[C@H](CN(C)S(C)(=O)=O)Oc2c(NS(=O)(=O)c3cn(C)cn3)cccc2C1=O,active
10,C/C=C(/C)C(=O)O[C@@H]1[C@H](OC(C)=O)[C@]2(CO)[C@H](O)C[C@]3(C)C(=CC[C@H]4[C@@]5(C)CC[C@H](O[C@@H]6O[C@H](C(=O)O)[C@@H](O[C@@H]7O[C@H](CO)[C@@H](O)[C@H](O)[C@H]7O)[C@H](O)[C@H]6O[C@@H]6O[C@H](CO)[C@@H](O)[C@H](O)[C@H]6O)[C@](C)(CO)[C@@H]5CC[C@]43C)[C@@H]2CC1(C)C,inactive
11,COc1ccc(NC(=O)Nc2ccc3c(c2)C(=O)N([C@@H](C)CO)C[C@@H](C)[C@@H](CN(C)Cc2ccncc2)OCCCC[C@@H](C)O3)cc1,inactive
12,CC(C)NC(=O)N(C)C[C@@H]1Oc2c(NC(=O)Nc3ccc4c(c3)OCO4)cccc2C(=O)N([C@@H](C)CO)C[C@@H]1C,inactive
13,C[C@@H]1CN([C@H](C)CO)C(=O)Cc2cc(NC(=O)c3ccncc3)ccc2O[C@@H]1CN(C)Cc1ccncc1,inactive
14,C[C@@H]1CN([C@H](C)CO)C(=O)c2cccc(NS(C)(=O)=O)c2O[C@@H]1CN(C)C(=O)Nc1ccccc1,inactive
15,C[C@@H]1CN([C@@H](C)CO)C(=O)c2cc(NC(=O)C3CCCCC3)ccc2O[C@@H](C)CCCCO[C@H]1CN(C)C(=O)Nc1cccc2ccccc12,inactive
16,C[C@@H]1CN([C@@H](C)CO)C(=O)c2cccc(NC(=O)c3nc4ccccc4s3)c2O[C@@H]1CN(C)C(=O)Nc1ccc(F)cc1,active
17,C[C@@H]1CN([C@@H](C)CO)C(=O)Cc2cc(NC(=O)Nc3ccc(C(F)(F)F)cc3)ccc2O[C@@H]1CN(C)S(=O)(=O)c1ccc(Cl)cc1,active
18,O=C(C[C@H]1C[C@@H]2c3cc(NS(=O)(=O)c4ccccc4)ccc3O[C@@H]2[C@@H](CO)O1)NC1CCCCC1,inactive
19,CCCCCCCCCC(=O)N[C@H]1[C@H](Oc2c3cc4cc2Oc2ccc(cc2Cl)[C@@H](O[C@@H]2O[C@H](CO)[C@@H](O)[C@H](O)[C@H]2NC(C)=O)[C@@H]2NC(=O)[C@H](NC(=O)[C@@H]4NC(=O)[C@H]4NC(=O)[C@@H](Cc5ccc(c(Cl)c5)O3)NC(=O)[C@@H](N)c3ccc(O)c(c3)Oc3cc(O)cc4c3)c3ccc(O)c(c3)-c3c(O[C@H]4O[C@H](CO)[C@@H](O)[C@H](O)[C@@H]4O)cc(O)cc3[C@H](C(=O)O)NC2=O)O[C@H](CO)[C@@H](O)[C@@H]1O,inactive
20,C[C@H](NC(=O)C[C@H]1CC[C@@H](NC(=O)CN2CCOCC2)[C@@H](CO)O1)c1ccccc1,inactive
21,c1ccc(CNc2nn[nH]n2)cc1,inactive

row,SMILES,cytotoxicity call
1,C[C@H]1CN([C@@H](C)CO)C(=O)c2cc(NC(=O)CCCN(C)C)ccc2O[C@H]1CN(C)Cc1ccc(Oc2ccccc2)cc1,active
2,C[C@@H]1CN([C@H](C)CO)S(=O)(=O)c2ccc(C#CC3CCCC3)cc2O[C@H]1CN(C)Cc1cncnc1,inactive
3,C[C@@H]1CCCCO[C@@H](CN(C)S(=O)(=O)c2ccc(Cl)cc2)[C@H](C)CN([C@H](C)CO)C(=O)c2cc(NS(=O)(=O)c3ccc(Cl)cc3)ccc2O1,active
4,Cc1noc(C)c1NC(=O)Nc1ccc2c(c1)C(=O)N([C@H](C)CO)C[C@H](C)[C@@H](CN(C)S(C)(=O)=O)O2,inactive
5,Cc1ccc(S(=O)(=O)N2C[C@@H](O)COC[C@@H]3O[C@H](CC(=O)NCCCN(C)C)CC[C@H]32)cc1,inactive
6,C[C@@H]1CCCCO[C@H](CN(C)C(=O)Nc2ccc(C(F)(F)F)cc2)[C@H](C)CN([C@H](C)CO)C(=O)c2cc(NC(=O)Nc3ccccc3)ccc2O1,inactive
7,C[C@@H]1CCCCO[C@@H](CN(C)Cc2ccc(Cl)c(Cl)c2)[C@H](C)CN([C@H](C)CO)C(=O)c2cc(NC(=O)c3ccccc3)ccc2O1,inactive
8,C[C@@H]1CN([C@H](C)CO)C(=O)c2cc(NC(=O)Nc3ccc(F)cc3)ccc2O[C@@H](C)CCCCO[C@H]1CN(C)Cc1ccncc1,inactive
9,Oc1c(I)cc(I)c2cccnc12,active
10,Cc1noc(C)c1NC(=O)Nc1ccc2c(c1)C(=O)N([C@H](C)CO)C[C@@H](C)[C@H](CN(C)Cc1ccccc1)OCCCC[C@@H](C)O2,inactive
11,C[C@@H]1CCCCO[C@@H](CN(C)S(=O)(=O)c2cccs2)[C@@H](C)CN([C@H](C)CO)C(=O)c2cc(NC(=O)Nc3ccc(F)cc3)ccc2O1,inactive
12,C[C@@H]1CO[C@]2(O[C@H]3C[C@H]4[C@H]5C[C@H](O[C@H]6O[C@@H](C)[C@@H](O)[C@@H](O[C@@H]7O[C@@H](C)[C@H](O)[C@@H](O)[C@H]7O)[C@@H]6O)[C@H]6C[C@@H](O)CC[C@]6(C)[C@@H]5CC[C@]4(C)[C@H]3[C@@H]2C)[C@@H](O)C1,inactive
13,CC(=O)C1CCC2C3CC=C4CC(O)CCC4(C)C3CCC12C (stereo unspecified),inactive
14,C[C@@H]1CCCCO[C@@H](CN(C)S(=O)(=O)c2cccs2)[C@@H](C)CN([C@@H](C)CO)C(=O)c2cc(NC(=O)Nc3ccc(C(F)(F)F)cc3)ccc2O1,inactive
15,C[C@H](CO)N1C[C@H](C)[C@H](CN(C)C(=O)Nc2cccc3ccccc23)OCCCC[C@H](C)Oc2ccc(NC(=O)NC3CCCCC3)cc2C1=O,active
16,CN1N=C(N)c2cn([C@@H]3O[C@H](COP(=O)(O)O)[C@@H](O)[C@H]3O)c3ncnc1c23,inactive
17,C[C@@H]1CN([C@H](C)CO)C(=O)c2cc(NC(=O)Nc3cccc4ccccc34)ccc2O[C@H]1CN(C)Cc1ccc(C(F)(F)F)cc1,inactive
18,C[C@@H]1CN([C@@H](C)CO)C(=O)Cc2cc(NC(=O)Cn3cnnn3)ccc2O[C@@H]1CN(C)Cc1ccc(-c2ccccc2)cc1,inactive
19,COc1ccc2c3c([nH]c2c1)[C@@H](CO)N(C[C@]13CCN(CC1)Cc1ccccc1)C(=O)CN1CCOCC1,inactive
